According to PubChem BioAssay AID624396 (The Scripps Research Institute Molecular Screening Center, 2012):
The source made the active and inactive calls.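 How the source made its calls: active means over 15% of cells apoptotic at 25 µM, or half-maximal dose of 10 µM or lower; inactive means the rest.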

Tested on: MCL1 1780
Assay: pro-apoptotic nuclear morphology in cancer cells – imaging, DAPI staining, cell line panel, probe, mechanism study for MCL1-BIM inhibitor project, late-stage follow-up (AID 624396)
Conditions: at 25 µM, active compounds read high

CCN1CCN(C(c2ccc(C(F)(F)F)cc2)c2ccc3cccnc3c2O)CC1 (stereo unspecified)
apoptosis: 99% (active)
